Source: PubChem BioAssay
Sampled rows, rich in hits. Any-hit rate of the full collection: about 6.1%.
TGFb SMAD3 inh – TGF-b pathway inhibition | HepG2 CAGA-GFP TGF-b/SMAD3 reporter, GFP fluorescence, 18 h; TGF-beta stimulated, 500 pg/mL final | Potency, µM (series often up to 46.1 µM), without a hit: at the top dose activity, negative = inhibition, usual class: inhibitors | 410,000 compounds, 1.2% hits; also: % is scaled to controls: 0 for no effect and ±100 for the full control effect; nearly all actives have a fitted effect of over 65% in size
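Inhibition was scored as loss of TGF-beta-induced (500 pg/mL final, 18 hours, 37 degrees C) GFP in HEPG2 cells carrying a CAGA-GFP reporter, in DMEM with 1% FBS. Well GFP was summed per cell; Activity was normalised to unstimulated and stimulated DMSO wells, then concentration-response fitting.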
ATXN2 expr inh – reduces ATXN2 reporter expression in HEK-293 cells; Potency, µM (top dose mostly 57 µM), for inactives: at the top dose activity change, negative = inhibition, most hits filed as inhibitors; HEK-293 ATXN2-luciferase reporter, luminescence, 24 h; 360,000 compounds, 0.72% hits; also: % is scaled to controls: 0 for no effect and ±100 for the full control effect; nearly all actives have a fitted effect of over 55% in size
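qHTS (up to 57 uM final) was run with 24 h compound exposure of reporter cells at 37 °C. Each well was multiplexed: SteadyGlo luminescence measured ATXN2-luciferase expression after a fluorogenic Gly-Phe-AFC viability readout (25 uM final).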
HepG2 viability – HepG2 cytotoxicity, counter-screen for TGF-b inhibitors. HepG2 CAGA-GFP viability, ATP luminescence, 18 h. Potency, µM (titrated, usually from 46.1 µM), inactives show at the top dose activity change, negative = cytotoxicity, actives largely listed as cytotoxic. 410,000 compounds, 0.76% hits. AID 588856
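HepG2 CAGA-GFP cells (1000/well, DMEM with 1% FBS) received compound, then TGF-beta at 500 pg/mL final, and were incubated 18 hours at 37 degrees C. Viability was read by CellTiter-Glo luminescence. Media-only wells were set as complete cell-killing and DMSO as no toxicity.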
Gal4-VP16 FLuc – counter-screen for ROR gamma inhibitors: Gal4-VP16 reporter; Potency, µM (highest dose often 53.6 µM), for the others: at the top dose activity, negative = inhibition, hits mostly inhibitors; AID 2546; 310,000 compounds, 3.5% hits; Drosophila S2 Gal4-VP16 UAS-luciferase, luminescence, 20 h;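 also: Gal4-VP16 expression switched on by copper sulfate through the metallothionein promoter; % is scaled to controls: 0 for no effect and ±100 for the full control effect; nearly all actives have a fitted effect of over 50% in size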
S2 tox – reduces viability in counter-screen for ATXN expression inhibitors. S2 cells (HEK-293 line with an ATXN2-luciferase reporter) viability, CellTiter-Fluor protease fluorescence, 24 h. Potency, µM (top dose mostly 56.7 µM), hits mostly cytotoxic. 400,000 compounds, 0.49% hits. AID 651635; also: nearly all actives have a fitted effect of over 40% in size
RORg inh – blocks mouse ROR gamma transcriptional activity; 310,000 compounds, 5.4% hits; Potency, µM (titrated, usually from 53.6 µM), for the others: top-dose activity change, negative = inhibition, usual class: inhibitors; AID 2551; Drosophila S2 Gal4-RORgamma UAS-luciferase reporter, 20 h; also: % is scaled to controls: 0 for no effect and ±100 for the full control effect; nearly all actives have a fitted effect of over 60% in size
Target sequence (P51450 whole entry, looked up, the tested form may be a part): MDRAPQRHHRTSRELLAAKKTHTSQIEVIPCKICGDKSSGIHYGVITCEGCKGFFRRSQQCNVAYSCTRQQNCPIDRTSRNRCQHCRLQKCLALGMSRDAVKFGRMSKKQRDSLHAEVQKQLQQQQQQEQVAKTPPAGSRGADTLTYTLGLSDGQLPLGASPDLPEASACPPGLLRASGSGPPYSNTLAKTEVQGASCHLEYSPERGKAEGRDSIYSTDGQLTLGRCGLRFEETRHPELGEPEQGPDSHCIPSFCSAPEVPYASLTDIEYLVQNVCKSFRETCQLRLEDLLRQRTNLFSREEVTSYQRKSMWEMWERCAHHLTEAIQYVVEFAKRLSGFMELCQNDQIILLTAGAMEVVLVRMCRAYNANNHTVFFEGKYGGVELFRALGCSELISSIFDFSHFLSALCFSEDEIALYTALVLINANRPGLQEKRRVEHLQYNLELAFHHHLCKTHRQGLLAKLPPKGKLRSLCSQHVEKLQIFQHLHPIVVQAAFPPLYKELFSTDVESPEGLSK
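Compounds are pin-transferred onto Drosophila Schneider cells expressing a copper-inducible Gal4–ROR gamma transactivation domain fusion. After 1 hr, copper sulfate is added to 700 uM final; luciferase is read 20 hr later.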
Numbers without * were called inactive; [ ] = another dose, or the depositor's remark. Calls follow the shape of the dose curve; as a rule, active = well fitted curve in the direction sought with a large enough effect; inconclusive = small, poorly fitted or top-dose-only effect, or another doubt; inactive = no such curve, though single readings can be large; an effect the other way counts as inactive or inconclusive. Potency is read from the fitted curve at half-maximal effect.

Screening O=C(/C=C/c1ccccc1)Nc1ccc2c(c1)OCCO2 returned TGFb SMAD3 inh 0%, ATXN2 expr inh 16%, HepG2 viability 3%, Gal4-VP16 FLuc 13µM*, S2 tox inactive and RORg inh 10µM*.
For S=C1Cc2ccccc2N1 the results were TGFb SMAD3 inh 5.6µM*, ATXN2 expr inh 6.3µM*, HepG2 viability 8.9µM*, Gal4-VP16 FLuc -92%, S2 tox 5.6µM* and RORg inh inconclusive.
`O=[N+]([O-])c1ccccc1/C=N/Nc1nc(N2CCCC2)nc(N2CCCC2)n1` gave TGFb SMAD3 inh 20%, ATXN2 expr inh -29%, HepG2 viability -5%, Gal4-VP16 FLuc -6%, S2 tox inactive and RORg inh 13µM*.
Screening Cc1cc2nc(C3CCCN(C(=S)Nc4ccccc4C)C3)[nH]c2cc1C (centres undefined) returned TGFb SMAD3 inh inconclusive, ATXN2 expr inh -9%, HepG2 viability -36%, Gal4-VP16 FLuc -15%, S2 tox inconclusive and RORg inh 20µM*.
Cn1cc(C(=O)NCc2ccc(Cl)cc2)c(=O)c2cc(S(=O)(=O)N3CCCCCC3)ccc21 was read as TGFb SMAD3 inh -2%, ATXN2 expr inh 7%, HepG2 viability 3% and S2 tox inactive.
Screening Cc1ccccc1NC(=O)Cn1nnc(C(=O)NCc2cccs2)c1N returned TGFb SMAD3 inh 5%, ATXN2 expr inh -12%, HepG2 viability 12% and S2 tox inconclusive.
For CCCCn1c(SCC(=O)NCc2ccco2)nc2ccc(N3CCOCC3)cc2c1=O the results were TGFb SMAD3 inh -8%, ATXN2 expr inh 9%, HepG2 viability -4%, Gal4-VP16 FLuc 18µM*, S2 tox inactive and RORg inh 6.3µM*.
`CNC(=S)Nc1cc(Cl)ccc1Oc1ccccc1` gave TGFb SMAD3 inh 12%, ATXN2 expr inh -18%, HepG2 viability 4%, Gal4-VP16 FLuc inconclusive, S2 tox inactive and RORg inh 14µM*.
CCn1c(-c2cc(-c3cc(OC)ccc3OC)nc3ccccc23)n[nH]c1=S was read as TGFb SMAD3 inh -2%, ATXN2 expr inh 11%, HepG2 viability -1%, Gal4-VP16 FLuc -17%, S2 tox inactive and RORg inh 8.9µM*.
C=CCN1C(=O)NC(c2ccc(OC)cc2)(C(F)(F)F)S/C1=C(\C#N)c1nnc(N2CCOCC2)n1-c1ccccc1 (centres undefined) was read as TGFb SMAD3 inh -30%, ATXN2 expr inh -11%, HepG2 viability -10%, Gal4-VP16 FLuc 13µM*, S2 tox inactive and RORg inh 4.5µM*.
Screening NC(=O)COC(=O)CCCSc1nc2ccccc2s1 returned TGFb SMAD3 inh -8%, ATXN2 expr inh -39%, HepG2 viability -2%, Gal4-VP16 FLuc 13µM*, S2 tox inactive and RORg inh 7.9µM*.
COc1ccnc2[nH]cc(C(=O)C(=O)N3CCN(C(=O)c4ccccc4)C[C@@H]3C)c12 was read as ATXN2 expr inh -1%.
`CC(=O)c1cccc(NC(=S)NCCc2ccc(Cl)cc2)c1` gave TGFb SMAD3 inh -19%, ATXN2 expr inh -5%, HepG2 viability -20%, Gal4-VP16 FLuc inconclusive, S2 tox inactive and RORg inh 13µM*.
`Cc1cccnc1N(C(=O)Nc1cccc(Cl)c1)C1=NCC(C)(C)S1` gave TGFb SMAD3 inh 26%, ATXN2 expr inh 22%, HepG2 viability 8%, Gal4-VP16 FLuc -25%, S2 tox inactive and RORg inh 11µM*.
For CCOC(=O)C1CCN(C(=O)c2cc3c(ccc4ccccc43)o2)CC1 the results were TGFb SMAD3 inh 1%, ATXN2 expr inh 68%, HepG2 viability -23%, Gal4-VP16 FLuc -3%, S2 tox inactive and RORg inh -39%.
COc1ccccc1NCC(O)Cn1c2ccccc2c2ccccc21 (centres undefined) was read as TGFb SMAD3 inh 13µM*, ATXN2 expr inh -17%, HepG2 viability -115%, Gal4-VP16 FLuc -19%, S2 tox inactive and RORg inh 14%.
CN(C)CCCNc1cc(C(C)(C)C)nc2c(-c3ccc(Cl)cc3)cnn12 was read as TGFb SMAD3 inh 22µM*, ATXN2 expr inh inconclusive, HepG2 viability -103%, Gal4-VP16 FLuc 14µM* and RORg inh 2µM*.
Cc1ccc(-c2[nH]ncc2/C=N/n2c(COc3ccccc3C)nc3ccccc3c2=O)cc1 was read as TGFb SMAD3 inh 13µM*, ATXN2 expr inh 28µM*, HepG2 viability 5.6µM*, Gal4-VP16 FLuc inconclusive and RORg inh inconclusive.
`COc1cc(/C=C2\C=Cc3ccccc32)ccc1N(C)C` gave TGFb SMAD3 inh -10% and HepG2 viability -16%.
For COc1ccc2nc(SCc3ncc(C)c(OC)c3C)[nH]c2c1 the results were ATXN2 expr inh 5% and S2 tox inactive.
Cn1cccc1C(=O)Nc1nc(-c2ccccn2)cs1 was read as TGFb SMAD3 inh -13%, ATXN2 expr inh inconclusive, HepG2 viability -37%, Gal4-VP16 FLuc 4µM*, S2 tox inconclusive and RORg inh 1.6µM*.
Screening CC1(C)CC(O)CC(C)(C)N1[O] returned ATXN2 expr inh 17%.
For Clc1ccc(-c2csc3ncnc(Cl)c23)cc1 the results were TGFb SMAD3 inh -2%, ATXN2 expr inh -23%, HepG2 viability -1%, Gal4-VP16 FLuc -29%, S2 tox inactive and RORg inh 11µM*.
For COC(=O)c1ccccc1-c1cc(C)cc2c1OC(CNC(=O)c1occc1C)C2 (centres undefined) the results were S2 tox inactive.
Screening CC(OC(=O)/C=C/c1ccc(Br)cc1)C(=O)N1CCOCC1 (centres undefined) returned TGFb SMAD3 inh -23%, ATXN2 expr inh -8%, HepG2 viability 0% and S2 tox inactive.
Screening COc1ccccc1-c1cc(C(F)(F)F)nc(S(=O)(=O)CCCC(=O)Nc2ccccc2F)n1 returned TGFb SMAD3 inh 3.5µM* and HepG2 viability 11µM*.
For Cc1ccc(-c2nnc(-c3ccccc3)c(-c3ccccc3)n2)cc1 the results were TGFb SMAD3 inh 3%, ATXN2 expr inh 0%, HepG2 viability -18%, Gal4-VP16 FLuc 5%, S2 tox inactive and RORg inh 23%.
Screening Brc1ccc(Cn2c(-c3cncs3)nc3ccccc32)cc1 returned TGFb SMAD3 inh -4%, ATXN2 expr inh 32%, HepG2 viability -23%, Gal4-VP16 FLuc 6.3µM*, S2 tox inactive and RORg inh inconclusive.
